A selection: hits, their analogues and other compounds. The true share with any hit is near 1%.
SSB-PriA inh: inhibitors of Klebsiella pneumoniae PriA binding to SSB C-terminal tail, primary screen, biochemical, AlphaScreen | PriA–SSB C-terminal tail interaction (Klebsiella pneumoniae) | AlphaScreen SSBct-PriA binding, biotinylated peptide | inhibition, % at 33 µM | hit rate 0.6% among 430,000 | AID 1272365, 2023; in the data active = inhibition mostly above about 37%, no sharp cut-off; inactive = mostly below about 20%;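 also: plate controls were negative control peptide for no effect and reference peptide for full effect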
Mtb BioA inh: M. tuberculosis BioA enzyme inhibitors, primary screen, biochemical, plate reader, single point, HTS. 7,8-diaminopelargonic acid synthase BioA (Mycobacterium tuberculosis). purified M. tuberculosis BioA enzyme. inhibition, % at 9.99 µM. hit rate 0.096% among 360,000. AID 602481, 2012; in the data active = inhibition above about 40%
FadD28 FP inh: inhibitors of FadD28 bisubstrate probe binding, primary screen, biochemical, fluorescence polarization, single point; inhibition, % at 12.5 µM; hit rate 0.22% among 360,000; in the data active = inhibition above about 8.5%, passing the limit was not always enough
TcdB inh: TcdB glycohydrolase inhibitors, primary screen, biochemical, single point, plate reader. hit rate 0.24% among 350,000. Toxin B (Clostridioides difficile), P18177. TcdB glycohydrolase enzymatic assay. inhibition, % at 9.99 µM; in the data active = inhibition above about 10%
Mtb hypoxia inh: PubChem AID 1159583 | fluorescence inhibition, % (no concentration beside the values) | M. tuberculosis hypoxia-regulated fluorescent reporter, fluorescence | hit rate 0.1% among 300,000; in the data active = fluorescence inhibition mostly above about 23%, no sharp cut-off; inactive = mostly below about 17%
PrP UTR inh: inhibition of PrP 5' UTR reporter expression; cell-based PrP 5' UTR mRNA reporter, plate reader; inhibition, % (concentration not given with the values); hit rate 0.35% among 340,000; AID 488862, 2010; in the data active = inhibition above about 52%; also: 0 = median of the neutral control wells
* = called active by the depositor; i = inactive; . = no result shown; ! = a repeat was not active.

SMILES	SSB-PriA inh	Mtb BioA inh	FadD28 FP inh	TcdB inh	Mtb hypoxia inh	PrP UTR inh
Fc1ccc2c(c1)C1OCCCC1C(c1ccccc1)N2 (stereo unspecified)	20	8	-1	-1	12	-17
CC1(C)CC(=O)C2=C(C1)OC(N=CN1CCCC1)=C(C#N)C2c1ccccc1 (stereo unspecified)	-5	.	.	.	7	.
COc1ccc(S(=O)(=O)CC(=O)Nc2nnc(-c3ccco3)o2)cc1	-5	.	.	.	.	.
CC12CCCCC1CCC1C2CCC2(C)C1CCC2(O)CSc1ncc(-c2ccccc2)s1 (stereo unspecified)	-4	.	.	.	.	.
CCN(Cc1ccccc1)S(=O)(=O)c1ccc(C(=O)N(CCCN(C)C)c2nc3cc(OC)ccc3s2)cc1	51*!	.	-21	0	11	-13
CC1CC(=O)c2cn3c(nc2C1)nc1ccccc13 (stereo unspecified)	-5	1	-1	.	3	.
COc1cccc(C=NNC(=O)C(=O)N2CCCC2)c1OC	-1	.	.	.	0	.
CC1(S(=O)(=O)O)CC(=O)c2ccccc2C1=O (stereo unspecified)	83*	-1	0	-2	9	-17
O=C(O)c1cc(NN=C2c3ccccc3-c3ccccc32)ccc1Cl	-4	4	15*	0	.	-7
Cc1cc(C)nc(NC(N)=NC(C)c2ccccc2)n1 (stereo unspecified)	-10	.	.	1	24	.
OCCN1CCN(CCCN2c3ccccc3Sc3ccc(C(F)(F)F)cc32)CC1	10	2	-4	3	16	-13
CN(C)CCCNC(=O)C[C@H]1C[C@H](C(=O)N2CCCCC2)[C@@]2(CCc3ccccc3)c3[nH]c4cc(-c5ccco5)ccc4c3CCN2C1=O	46*	2	-6	4	1	-3
Cc1cc2c(C(C)C)c(O)c(O)c(C=O)c2c(O)c1-c1c(C)cc2c(C(C)C)c(O)c(O)c(C=O)c2c1O	.	4	51*	-1	.	.
O=C(O)COc1ccc(Br)cc1C(c1c(C(=O)O)[nH]c2ccccc12)c1c(C(=O)O)[nH]c2ccccc12	8	2	28*	.	0	-24
CSCC[C@](C)(O)CNS(=O)(=O)c1ccc(OC(F)(F)F)cc1	-17	.	.	.	.	.
CCOc1ccc(NC(=O)c2csc3c2CCCC3)cc1	115*	1	-3	0	.	-65
O=[N+]([O-])c1ccccc1S(=O)(=O)Nc1ccc(S(=O)(=O)Nc2nccs2)cc1	1	-1	-1	0	66*	2
CCOC(=O)N1CCN(C(=O)CSc2ccc3nnc(-c4ccc(F)cc4)n3n2)CC1	-3	.	.	.	.	.
CCc1cc(=O)[nH]c(-n2nc(C)cc2NC(=O)COC)n1	39*	.	.	.	.	.
CN(C)CCN(C(=O)c1ccc2c(c1)CCCC2)c1nc2cc3c(cc2s1)OCCO3	51*	1	-1	0	10	-6
CC[n+]1ccc(/C=C/c2ccc(N(C)C)cc2)c2ccccc21	23	.	1	15*	17	20
CC(=O)c1cccc(NC(=O)N(c2ccccc2)c2ccccc2)c1	-1	2	-1	2	11	-12
O=C1NN=C(c2ccc(Br)cc2)CC1c1ccc(Cl)cc1 (stereo unspecified)	1	.	-2	1	-1	4
COc1ccc(S(=O)(=O)Nc2c(C(=O)O)[nH]c3ccc(OC)cc23)c(OC)c1	106*	-3	-1	2	7	-15
CCc1ccccc1NC(=S)N(Cc1ccc(C(=O)O)cc1)Cc1ccc(OC)c(OC)c1	-5	0	-1	13*	15	-9
SMILES	SSB-PriA inh	Mtb BioA inh	FadD28 FP inh	TcdB inh	Mtb hypoxia inh	PrP UTR inh
COc1ccc(C)cc1Nc1n[n+](-c2ccccc2)c(-c2cc(OC)c(OC)cc2Br)s1	58*	-3	-2	1	.	-14
O=C(O)c1ccccc1NC(=O)N1C[C@H]2C[C@@H](C1)c1cccc(=O)n1C2	-7	0	-2	15*	.	44
O=C(COc1ccc2ccccc2c1)N[C@@H](C(=O)O)c1ccc(O)cc1	40*	-3	0	1	-4	4
Cc1nn(-c2ccccc2)c(Cl)c1C(=O)NCc1ccccc1F	-8	2	-1	2	9	-9
CNC[C@H]1Oc2ccc(NS(C)(=O)=O)cc2CC(=O)N([C@H](C)CO)C[C@H]1C	.	0	.	.	.	.
COc1ccc(S(=O)(=O)N2CCCCC2c2cc(C(=O)Nc3ccc(F)c(Cl)c3)no2)cc1 (stereo unspecified)	.	-1	-4	1	.	.
O=C(c1ccccc1F)N1CCC2CC1c1cc(-c3ccc4c(c3)OCO4)ccc12 (stereo unspecified)	.	0	-1	1	.	.
COc1ccc(NC(=O)CSCC(=O)Nc2ccc(S(=O)(=O)N3CCCCC3)cc2)cc1	-10	0	1	1	-4	-9
O=C(COC(=O)c1cccc(NS(=O)(=O)c2ccc(F)c(F)c2)c1)NC(=O)NC1CCCCC1	2	2	32*	.	2	-15
NC(Cc1ccc([N+](=O)[O-])cc1)=NOC(=O)COc1cccc2ccccc12	7	.	.	.	0	.
O=C(NCc1cc(-c2cccs2)n(C2CCCC2)n1)c1ccccc1C(F)(F)F	9	.	.	.	.	.
O=C(NC(=S)NCc1ccco1)c1ccc(Br)o1	45*	.	.	.	.	.
COc1ccc2[nH]c3c(=O)n(CCCCC(=O)NCCN4CCCC4)c(=S)[nH]c3c2c1	-12	0	-2	11*	5	-9
CC(C)(C)OC(=O)NCCCC[C@@H](C(=O)N1CCN(C(=O)OC(C)(C)C)CC1)n1cc(CCC(=O)O)nn1	-11	-1	-3	-2	.	-30
CC(Oc1ccc(F)cc1)C(=O)Nc1cc(C(F)(F)F)ccc1-n1cncn1 (stereo unspecified)	-11	.	0	1	-4	-5
CSc1nnc(NC(=O)c2ccc3c(c2)OCO3)s1	-12	-1	-2	2	-1	63*
CCOc1cc(C(=O)NCCc2ccc3c(c2)CCCN3C)cc(OCC)c1OCC	36*	.	.	.	.	.
CCn1ncc(C2=NOC(C(=O)NCc3ccccc3)C2)c1C (stereo unspecified)	-19	-1	-3	.	1	13
O=C(CSc1cccc2cccnc12)N/N=C/c1ccc(O)cc1	i	1	-3	20*	.	.
Nc1c(Cl)cc(C2=NCCn3c2c2ccc([N+](=O)[O-])cc2[n+]3[O-])cc1Cl	19	1	-5	1	45*	-10
CCc1c(C(=O)NCCc2cccc(C)c2)[nH]c(C)c1C(C)=O	-11	12	-5	0	.	-27
N#Cc1nc(COc2ccc(F)cc2)oc1N1CCCCCC1	111*	.	.	.	.	.
S=C(NCc1ccccn1)Nc1ccc(Cl)c(Cl)c1	-5	.	-3	.	.	-20
COC(=O)c1ccc(OC(=O)c2ccc(OC)cc2)c(OC)c1	-13	.	-2	11*	-6	32
CC(=O)Oc1ccccc1Cn1c(C)c(C(=O)NCc2ccc(F)cc2)sc1=O	.	4	-5	-2	.	.
O=C(CCCN1C(=O)/C(=C/c2ccco2)SC1=S)Nc1ccccc1C(=O)O	1	.	45*	0	8	0

Bioassay records (PubChem)
